Source: PubChem BioAssay (NCI)
Compounds without any hit were thinned out: in the full panel of roughly 83,000, 20% have a hit.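 Negative percent growth values reflect cell death: -40 means 40% of the cells present at the start died, and -100 means all died.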 Values without a mark were called inactive. Active and inactive are the calls of the source. How the source made its calls: active means growth percent below 10; inactive means the rest.

Assays:
Assay in all cases: NCI-60 one-dose screen, 48 h (100 = growth as untreated, 0 = no growth, -100 = all killed)
Settings in all cases: 10 µM
[1] = tested on: T-47D breast
[2] = tested on: BT-549 breast
[3] = tested on: MDA-MB-435 melanoma
[4] = tested on: SW-620 colon
[5] = tested on: MCF7 breast
[6] = tested on: HCT-116 colon
[7] = tested on: HCC-2998 colon
[8] = tested on: KM12 colon

SMILES | growth [1] | growth [2] | growth [3] | growth [4] | growth [5] | growth [6] | growth [7] | growth [8]
COc1cc([C@@H]2c3cc4c(cc3[C@H](SC(=N)N)[C@H]3COC(=O)[C@H]23)OCO4)cc(OC)c1OC | 58.6% | 21.7% | -31.1% (active) | 22.5% | 14.4% | 0.571% (active) | -1.43% (active) | -0.331% (active)
Cc1cccc2c1O/C(=C\c1ncc([N+](=O)[O-])n1C)C2=O | 89.7% | -53.7% (active) | -54.1% (active) | -11.6% (active) | 2.72% (active) | -66.6% (active) | -73.1% (active) | -50.6% (active)
COc1cc(C2=Nc3c/c(=C\c4c(O)[nH]c5ccc(Cl)cc45)ccc3=N2)cc(OC)c1OC | 48.5% | -28.2% (active) | -65.7% (active) | -48.2% (active) | -41.8% (active) | -51.4% (active) | 66.3% | 5.27% (active)
COC(=O)c1ccc(Cn2ccc(=O)[nH]c2=O)cc1 | 107% | 113% | 105% | 110% | 99.2% | 104% | 106% | 103%
Cc1cc(Cl)ccc1Nc1nc(C(F)(F)F)ccc1C(=O)N/N=C/c1ccccc1Cl | 22% | -12.1% (active) | 16.4% | 19.9% | 16.2% | 7.23% (active) | 16.7% | 14.8%
C/C(=N\NC(N)=S)C(C)(C)O | 57.1% | 104% | 96.9% | 77.4% | 27.1% | 6.43% (active) | 102% | 99.7%
CCN(CC)CCOC(=O)c1ccc(N=Nc2ccc(O)c(OC)c2)cc1 | 86.6% | 101% | 103% | 103% | 95.6% | 93.9% | 103% | 103%
O=[N+]([O-])c1cc2ncccc2c2ncccc12 | 74.6% | 89.6% | 61.9% | 85.4% | 60.6% | 53.5% | 108% | 96.3%
CCN(Cc1ccccc1)C1CCN(Cc2cc(Br)ccc2O)CC1 | 44.3% | 80.6% | 52.1% | 63.7% | 46.5% | 38.7% | 2.04% (active) | 51.3%
COc1ccc(S(=O)(=O)Nc2ccc(OCc3nnc(-c4ccc(Cl)cc4)o3)c(F)c2)cc1 | 9.53% (active) | 55% | 64% | 84.5% | 42.8% | 54.6% | 74.2% | 56.3%
Cc1cc(O)c(C2=NN(c3ccc(S(N)(=O)=O)cc3)C(c3ccc(N(C)C)cc3)C2)c(C)c1Cl (stereo unspecified) | 37% | 95.7% | 69.3% | 72.2% | 37.2% | 41.1% | 94.1% | 62.4%
CC1(C)CNC(=O)N1 | 99.2% | 103% | 102% | 102% | 94.5% | 91.6% | 95.7% | 104%
O=C1/C(=C/c2ccc([N+](=O)[O-])s2)Oc2ccc(Cl)cc21 | -34.9% (active) | -67.1% (active) | -60.4% (active) | -64.4% (active) | -26.7% (active) | -52.7% (active) | -74.8% (active) | -53.3% (active)
C=CCc1cc(Nc2c3ccc(Cl)cc3nc3ccc(OC)cc23)cc(CN(CC)CC)c1O | 0.233% (active) | 10.9% | 15.5% | 15.9% | 3.42% (active) | 5.97% (active) | 24.2% | 11.7%
C=CCOc1ccc2c(c1)CC[C@@H]1[C@@H]2CC[C@]2(C)C(=O)/C(=N/O)C[C@@H]12 | 22.7% | 28.6% | 61.6% | 42.5% | 44.2% | 12.2% | 27% | 61.6%
COC(=O)[C@]12CC[C@@H](C)[C@H](C)[C@@H]1C1=CC[C@@H]3[C@@]4(C)C[C@@H](O)[C@H](O)[C@@](C)(CO)[C@@H]4[C@H](O)C[C@@]3(C)[C@]1(C)CC2 | -47.1% (active) | -66.1% (active) | -66.9% (active) | -54.1% (active) | -24.3% (active) | -82.3% (active) | -89.2% (active) | -74.2% (active)

SMILES | growth [1] | growth [2] | growth [3] | growth [4] | growth [5] | growth [6] | growth [7] | growth [8]
CCCn1c(=O)c2c(nc(-c3cccc(OCCCCl)c3)n2C)n(CCC)c1=O | 15.8% | 67.9% | 82.5% | 76.6% | 84.6% | 36.4% | 69.7% | 76.2%
Cc1nc2sccn2c1-c1csc(Nc2cccc(Cl)c2C)n1 | 36.2% | 43.9% | 7.55% (active) | 49.1% | 38.1% | 46.1% | 69% | 50.8%
CC(C)/C(=N/O)c1ccccc1 | 114% | 111% | 107% | 114% | 107% | 109% | 106% | 117%
COC(=O)c1c(C)nc(Nc2nc3ccccc3s2)nc1-c1ccc(Cl)cc1Cl | 105% | 101% | 111% | 104% | 78.5% | 98.4% | 108% | 103%
COC(=O)[C@]12CC[C@@H](C)[C@H](C)[C@@H]1C1=CC[C@@H]3[C@@]4(C)C/C(=N\O)[C@H](O)[C@@]5(C)COC(=C45)C[C@@]3(C)[C@]1(C)CC2 | -84.6% (active) | -79.8% (active) | -84% (active) | -64.5% (active) | -71.1% (active) | -84.8% (active) | -89.4% (active) | -80.9% (active)
CCN(CC)CC(O)Cc1ccc(OC)cc1 (stereo unspecified) | 104% | 121% | 102% | 114% | 111% | 111% | 111% | 116%
CCCCC(=O)N(c1ccc(Nc2c3ccccc3nc3cc([N+](=O)[O-])ccc23)cc1)S(C)(=O)=O | 15.1% | 86.3% | 96.8% | 71.5% | 17.2% | 63.4% | 86.1% | 38.4%
O=C(Nc1ccc(OS(=O)(=O)Cc2ccccc2)cc1)C12CC3CC(CC(C3)C1)C2 | 51.3% | 71.2% | 97.9% | 25.3% | 80.7% | 63.9% | 49.1% | 42.4%
C=CCN1C(=O)/C(=C\c2ccc3c(c2)CCC3)SC1=S | 91.5% | 93.5% | 109% | 104% | 103% | 99.8% | 106% | 104%
CCOC(=O)CSC(=S)SCC(=O)OCC | 89.6% | 106% | 94.9% | 135% | 88.7% | 99.1% | 105% | 100%
COc1cccc(-c2nnc(COc3ccc(-c4nc5ccc(C)cc5[nH]4)cc3OC)o2)c1 | 50.7% | 92.7% | 41.6% | 64.5% | 18.5% | 29.4% | 88.6% | 39.7%
Cc1cc(Nc2cccc(F)c2)nc(NCc2ccccc2)n1 | 15.6% | 82% | 23.2% | 22.7% | 15.1% | 15.8% | 26.9% | 14.1%
COc1cc(OC)cc(-c2n/c(=C\c3c(O)[nH]c4ccc(OC)cc34)cc3c2=Nc2ccccc2-3)c1 | 109% | 92.3% | 67.2% | 46.9% | -64.9% (active) | 13.7% | 22.2% | -49.8% (active)
Cc1ncc([N+](=O)[O-])n1CCOc1ccc(C(=O)/C=C/c2ccc(C(F)(F)F)cc2)cc1 | 51.6% | 68.1% | 83.1% | 15.4% | 12.7% | -59% (active) | 95.9% | 14.5%
Cc1cnc(C=O)c2cccc([N+](=O)[O-])c12 | 82.3% | 88.5% | 106% | 47.4% | 75.8% | 17.5% | 101% | 99.2%
CCc1ccc(-c2nnc(COc3ccc(-c4nc5cc(Cl)c(Cl)cc5[nH]4)cc3OC)o2)cc1 | 43.6% | 105% | 65.2% | 53% | 15.4% | 1.36% (active) | 82.8% | 44.1%
